The source of these data is PubChem BioAssay.

Assay [1] in a line: growth inhibition of DIPG cells – cell-based, MIPE5.0 library, qHTS (AID 1347068; cut-off not given, nearly all actives have IC50 up to about 30 µM;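 on IC50: cells exposed to compound for 48 hours before viability readout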). To be noted: SU-DIPG-XXV viability.
Assay [2] is described as follows: viability loss with induced miR-34 in A549 – imaging, A549 dox-inducible miR-34, nuclei and caspase counts, primary screen (AID 1347080). To be noted: A549 miR-34 inducible, Hoechst nuclei count, 48 h.
Assay [3] can be described thus: MELAS cybrid and Rieske KO viability enhancers – cell-based, MELAS cybrids, Rieske KO mouse fibroblasts, CellTiter-Glo, primary screen (AID 1508586;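 active means mean z-score across replicates of 1.96 or higher in either the MELAS or the Rieske mutant cell line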;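 further: z relative to plate mean and SD of compound and empty wells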). To be noted: low glucose. A general note: Cellular ATP, detected with luciferase, serves as a proxy for viable cell number.
Setting [4] is: stronger effect = lower value, cell number ratio, induced over uninduced.
The mark [5] stands for this setting: measured here: relative caspase fold change +Dox/-Dox.
Where [6] appears, read: measured here: total cells with miR-34 induction, stronger effect = lower value.
Setting [7] is: measured here: total cells without miR-34 induction.

Inconclusive results are not listed. Activity calls are given as the source filed them.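 How the source made its calls, unless noted: active means compounds whose cell count with miR-34 switched on is under 0.7 times the count with it off; inactive means the rest.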

`O=c1[nH]nc2c3c(cccc13)NC(CN1Cc3ccccc3C1)=N2`: the result in assay [1] was inactive.
As for `COc1cc(/C=C/C(=O)N2CCCCCC2)cc(OC)c1OC`, the fold change in assay [2] (setting [4]) is 0.968 (inactive); in assay [2] (setting [5]), 0.988. Besides, the cell count in assay [2] (setting [6]) amounted to 7660; in assay [2] (setting [7]) it was 7910.
On to `C[C@H](NC(=O)[C@H]1NCC[C@@H]1O)c1ccc(-c2noc(CCC3CCCC3)n2)cc1`, for which, in assay [1], the compound was called inactive.
As to `O=C1S/C(=C\c2ccc(OCc3cccc(B(O)O)c3)cc2)C(=O)N1Cc1ccc(F)cc1`, in assay [1], the concentration for half-maximal inhibition (IC50) is 23.5 µM (active).
Consider `C=CC(=O)N1CCC(C2CCNc3c(C(N)=O)c(-c4ccc(Oc5ccccc5)cc4)nn32)CC1` (configuration not stated), for which the result in assay [1] was inactive.
Regarding `CCCCCCCCCCCCCCCCCC(=O)N[C@H]1CCOC1=O`, the fold change in assay [2] (setting [4]) is 1.11 (inactive); in assay [2] (setting [5]), 1.44. Moreover, the cell count in assay [2] (setting [6]) was found to be 6650; in assay [2] (setting [7]) it was 6000.
For the compound `COc1ccc(-c2cnc3c(-c4cccc5ncccc45)cnn3c2)cc1`, in assay [1], the call was inactive. In addition, the fold change was 0.802 (inactive) in assay [2] (setting [4]) and 0.646 in assay [2] (setting [5]). Moreover, the cell count was determined as 4530 in assay [2] (setting [6]) and 5640 in assay [2] (setting [7]). In addition, the z-score was -0.0268 (inactive) in assay [3] (MELAS cybrid survival, CellTiter-Glo 48 h, stronger effect = higher value) and -0.688 in assay [3] (Rieske KO mouse fibroblast survival, CellTiter-Glo 72 h).
For `C/C=C(/C)C(=O)O[C@H]1C(C)=CC23C(=O)C(C=C(CO)[C@@H](O)[C@]12O)[C@H]1[C@@H](C[C@H]3C)C1(C)C` (some centres not stated), the compound was classed as inactive in assay [1].
Regarding `O=C(O)CC1CCC(c2ccc(-c3ccc(Nc4ccc(C(F)(F)F)nc4)cn3)cc2)CC1` (configuration not stated), in assay [1], the compound was called inactive.
In the case of `COc1ccc(/C=C/C(=O)Nc2c(O)cccc2C(=O)O)cc1OC`, the values for the fold change in assay [2] (setting [4]) and in assay [2] (setting [5]) were 0.585 (active) and 0.687, respectively. Further, the cell count in assay [2] (setting [6]) was found to be 3430; in assay [2] (setting [7]), 5870.
For the compound `C=CC(=O)N[C@H]1CCOC[C@H]1Nc1ncc2cc(-c3c(Cl)c(OC)cc(OC)c3Cl)ccc2n1`, the compound was classed as inactive in assay [1].
Turning to `CCCCC[C@H](O)/C=C/[C@@H]1[C@@H](C/C=C\CCCCCC(=O)O)[C@@H](O)C[C@H]1O`, the fold change in assay [2] (setting [4]) is 0.876 (inactive); in assay [2] (setting [5]) it was 0.899. The cell count was 5260 in assay [2] (setting [6]) and 6000 in assay [2] (setting [7]).
Regarding `CC1=NN(c2ccc(C(=O)O)cc2)C(=O)/C1=C/c1ccc(-c2cc(C)c(C)cc2[N+](=O)[O-])o1`, the call in assay [1] was inactive.
Turning to `CN(CCO)C1CCN(c2ccc(Nc3ncc4c5ccnc(F)c5n(C5CCCC5)c4n3)nc2)CC1`, the compound was called inactive in assay [1].
Turning to `CC(C)CCOc1ccc(NC(=S)Nc2ccc(OCCC(C)C)cc2)cc1`, the fold change is 0.881 (inactive) in assay [2] (setting [4]) and 0.401 in assay [2] (setting [5]). The values for the cell count in assay [2] (setting [6]) and in assay [2] (setting [7]) were 4560 and 5170, respectively.
On to `O=P(O)(O)OC1[C@H](OP(=O)(O)O)[C@H](O)C(O)[C@H](O)[C@H]1OP(=O)(O)O` (some centres not stated), for which the fold change in assay [2] (setting [4]) is 0.94 (inactive); in assay [2] (setting [5]) it was 1.1. Moreover, the results for the cell count in assay [2] (setting [6]) and in assay [2] (setting [7]) were 5720 and 6080, respectively.
On to `CCCCC/C=C\C/C=C\CCCCCCCC(=O)OC(CO)CO`, for which the fold change in assay [2] (setting [4]) was 0.978 (inactive); in assay [2] (setting [5]) it was 0.884. Besides, the cell count was 5470 in assay [2] (setting [6]) and 5600 in assay [2] (setting [7]).
The like results for `CCCCCCCCCCCCCCCC(=O)NC[C@@H](C)O` were, in that order, 1.02 (inactive), 0.848, 6270 and 6160.
For `O=C(O)CCC/C=C\C[C@@H]1[C@@H](/C=C/[C@@H](O)CCc2cccc(C(F)(F)F)c2)[C@H](O)C[C@@H]1O`, the fold change in assay [2] (setting [4]) was 1.01 (inactive); in assay [2] (setting [5]), 1.2. In addition, the cell count in assay [2] (setting [6]) was 5710; in assay [2] (setting [7]), 5640.
On to `CCCCCCCC/C=C\CCCCCCCC(=O)Nc1c(C(C)C)cccc1C(C)C`, for which the fold change in assay [2] (setting [4]) is 0.999 (inactive); in assay [2] (setting [5]) it was 0.853. For the same compound, the cell count in assay [2] (setting [6]) was determined as 5690; in assay [2] (setting [7]) it was 5700.
For `O=C(NCc1ccncc1)C12CC3CC(C1)CC(c1ccc(Cl)cc1)(C3)C2` the same measures were 0.915 (inactive), 1.12, 4010 and 4380.
For `O=C(NCc1ccc(Cl)c(Cl)c1)O[C@H]1CCc2ccccc21` the same measures were 1.02 (inactive), 1.19, 5770 and 5680.
Take `CCCCCCCCCCCCCCCCCCCCCCCCCCCCCCO`: the fold change in assay [2] (setting [4]) was 0.965 (inactive); in assay [2] (setting [5]), 0.745. The values for the cell count in assay [2] (setting [6]) and in assay [2] (setting [7]) were 6130 and 6350, respectively.
`O=C(O)CCC/C=C\C[C@H]1C(=O)C=C[C@@H]1/C=C/[C@@H](O)CCc1ccccc1`: the fold change was 0.944 (inactive) in assay [2] (setting [4]) and 0.959 in assay [2] (setting [5]). For the same compound, the cell count is 5880 in assay [2] (setting [6]) and 6220 in assay [2] (setting [7]).
Take `N[C@@H](Cc1ccc(O)c([N+](=O)[O-])c1)C(=O)O`: the fold change in assay [2] (setting [4]) is 0.943 (inactive); in assay [2] (setting [5]), 1.05. Besides, the values for the cell count in assay [2] (setting [6]) and in assay [2] (setting [7]) were 5730 and 6080, respectively.
Regarding `O=C(O)CCC/C=C\C[C@H]1C(=O)C=C[C@@H]1CC[C@@H](O)CCc1ccccc1`, the fold change in assay [2] (setting [4]) is 0.93 (inactive); in assay [2] (setting [5]), 1.2. For the same compound, the cell count in assay [2] (setting [6]) was 6220; in assay [2] (setting [7]), 6690.
As for `CCCCC[C@H](O)/C=C/[C@@H]1[C@@H](C/C=C\CCCC(=O)OCC(O)CO)[C@@H](O)C[C@H]1O` (some centres not stated), the figures for the fold change in assay [2] (setting [4]) and in assay [2] (setting [5]) were 0.942 (inactive) and 1.39, respectively. Besides, the results for the cell count in assay [2] (setting [6]) and in assay [2] (setting [7]) were 5810 and 6170, respectively.
Consider `CCCC1([C@@H](O)C/C=C/[C@H]2[C@H](O)CC(=O)[C@@H]2CCCCCCC(=O)O)CCC1`, for which the values for the fold change in assay [2] (setting [4]) and in assay [2] (setting [5]) were 0.95 (inactive) and 1.46, respectively. The cell count in assay [2] (setting [6]) is 5970; in assay [2] (setting [7]) it was 6280.
Turning to `CCCCCC(=O)CC[C@H]1C(=O)C[C@H](O)[C@@H]1C/C=C\CCCC(=O)O`, the fold change in assay [2] (setting [4]) is 1.27 (inactive); in assay [2] (setting [5]), 1.09. Besides, the cell count in assay [2] (setting [6]) is 6060; in assay [2] (setting [7]) it was 4770.
Consider `CC(=O)O[C@@]12CO[C@@H]1C[C@H](O)[C@@]1(C)C(=O)[C@H](OC(=O)O)C3=C(C)[C@@H](OC(=O)[C@H](O)[C@@H](NC(=O)c4ccccc4)c4ccccc4)C[C@@](O)([C@@H](OC(=O)c4ccccc4)C12)C3(C)C` (some centres not stated), for which the values for the fold change in assay [2] (setting [4]) and in assay [2] (setting [5]) were 1.13 (inactive) and 0.603, respectively. Further, the cell count in assay [2] (setting [6]) is 1340; in assay [2] (setting [7]) it was 1180.
Consider `CCCCC/C=C\C=C\[C@H](O)CCCCCCCC(=O)O`, for which the fold change was 1.01 (inactive) in assay [2] (setting [4]) and 1.02 in assay [2] (setting [5]). The figures for the cell count in assay [2] (setting [6]) and in assay [2] (setting [7]) were 5810 and 5740, respectively.
Take `CCCCCCCCCCCCC/C=C/[C@@H](O)[C@H](COP(=O)(O)O)NC(=O)CCCCCCC`: the fold change in assay [2] (setting [4]) was 1.01 (inactive); in assay [2] (setting [5]), 0.912. Besides, the figures for the cell count in assay [2] (setting [6]) and in assay [2] (setting [7]) were 5610 and 5550, respectively.
For `CCCCCCCCCC(=O)CC(=O)N[C@H]1CCOC1=O` the same measures were 0.908 (inactive), 0.275, 6050 and 6660.
With `CN`, the fold change is 1.06 (inactive) in assay [2] (setting [4]) and 0.984 in assay [2] (setting [5]). In addition, the figures for the cell count in assay [2] (setting [6]) and in assay [2] (setting [7]) were 4700 and 4430, respectively.

As a reminder, the IC50 is the concentration that inhibits the measured activity by half.
